In all, about 33,000 sequences were measured (“e-score”: median about -0.038, highest 2% from about 0.33 on). The sample holds the highest values, similar sequences and a random draw of the others, so the mix is not that of the screen.
These sequences were tested against T1, GST-Rok-C97-191 (Bacillus subtilis subsp. subtilis str. …, UniProt O34857 97-191) (assay: protein binding microarray; Rok is a gene silencer of Bacillus subtilis; high values mean tight binding). Settings: protein: recombinant; tags: GST (pTH5325, pDEST15-Magic modified); dsDNA, one strand shown.
T1 sequence: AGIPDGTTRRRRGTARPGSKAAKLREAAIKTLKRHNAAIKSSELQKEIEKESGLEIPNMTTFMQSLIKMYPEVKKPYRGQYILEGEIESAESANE
Procedure, shortened: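 Each has a 25-mer constant primer and a 35-mer variable part from a de Bruijn sequence of order 10, covering every non-palindromic 8-mer at least 32 times (palindromic 16). Preference for each 8-mer is given as a rank-based, unitless enrichment score (E-score). Its range runs from 0.5 (most favored) to −0.5 (most disfavored).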
For CAACCATC, the binding signal was -0.0304 E-score. ATTTAAAA gave a binding signal of -0.0263 E-score. Sequence AATCGACC has a binding signal of -0.0453 E-score. Sequence CATTCGAA has a binding signal of 0.101 E-score. Work on ATAATTTG yielded a binding signal of 0.344 E-score. Sequence GTATTATA has a binding signal of 0.388 E-score. AATTTTTA gave a binding signal of 0.167 E-score. Sequence GCGAGACC has a binding signal of -0.114 E-score. Work on AATTACTA yielded a binding signal of 0.43 E-score. CTATTACC showed a binding signal of 0.312 E-score. CCAAATAC was tested, and the binding signal was 0.137 E-score. With AATATTCT the binding signal was 0.347 E-score. Work on CTCGCAAA yielded a binding signal of 0.0435 E-score. AGTTCTAA gave a binding signal of 0.142 E-score. GGGAGCAC gave a binding signal of -0.183 E-score. With AGTTAAAA the binding signal was 0.324 E-score. GGTAGCTA showed a binding signal of 0.357 E-score. For AACAACTA, the binding signal was 0.266 E-score. GTAACTGA was tested, and the binding signal was 0.203 E-score. In the case of CTATATGC, the binding signal was 0.209 E-score. In the case of AGAAGTAT, the binding signal was 0.292 E-score. With AACTAGCT the binding signal was 0.342 E-score. For ACAACCGG, the binding signal was -0.0576 E-score. Work on ACTATTAA yielded a binding signal of 0.302 E-score. CACCGGTA was tested, and the binding signal was 0.0827 E-score. With AACTAGCA the binding signal was 0.346 E-score. For ACATTCGA, the binding signal was 0.071 E-score. With AATGTACT the binding signal was 0.296 E-score. Sequence TTCTTCAA has a binding signal of -0.0566 E-score. For AGGTCCCG, the binding signal was -0.133 E-score. AATTACTG was tested, and the binding signal was 0.253 E-score. TGCGCGCA gave a binding signal of 0.0584 E-score. With ATTCTTGC the binding signal was 0.103 E-score. CTTAGCGC showed a binding signal of 0.0409 E-score. CCTACCAC showed a binding signal of 0.251 E-score. In the case of ACCTACTG, the binding signal was 0.238 E-score. ACGCGCAT was tested, and the binding signal was -0.158 E-score. CCCTTGAC was tested, and the binding signal was -0.132 E-score. For GAGGTAGC, the binding signal was -0.122 E-score. CCTATATA was tested, and the binding signal was 0.283 E-score. GTATAGTA gave a binding signal of 0.25 E-score. Work on CAAACTAG yielded a binding signal of 0.287 E-score. With CTATTTAC the binding signal was 0.349 E-score. Work on GTTAACTA yielded a binding signal of 0.376 E-score. For AGTAAAAT, the binding signal was 0.329 E-score. For CAATTATA, the binding signal was 0.291 E-score. Work on ATAGCTAT yielded a binding signal of 0.402 E-score. With AATTGTTA the binding signal was 0.234 E-score. AAATGTAC was tested, and the binding signal was 0.364 E-score. ATAGTATG gave a binding signal of 0.316 E-score. For CGATAGTC, the binding signal was -0.0434 E-score. Sequence TTAGCTAA has a binding signal of 0.263 E-score. For AGCTACCC, the binding signal was 0.025 E-score. With GAAATGTC the binding signal was 0.165 E-score. For CATAGTAG, the binding signal was 0.195 E-score. Work on TAGGTAGA yielded a binding signal of 0.386 E-score. Work on AGTACTAC yielded a binding signal of 0.35 E-score. AACTGAGC gave a binding signal of 0.0188 E-score. AAAAGGGC showed a binding signal of -0.186 E-score. With AACAAGTA the binding signal was 0.371 E-score. Sequence AGTACTAG has a binding signal of 0.334 E-score. Work on GTAAACAA yielded a binding signal of -0.0801 E-score. Sequence CCATCTAC has a binding signal of 0.213 E-score. For AAGTAGAC, the binding signal was 0.021 E-score. Work on GTTTTCTA yielded a binding signal of 0.256 E-score. CATCCAAC was tested, and the binding signal was -0.0608 E-score. CGAAACTA was tested, and the binding signal was 0.425 E-score. GAAATGGC showed a binding signal of -0.16 E-score. In the case of ACTACCAG, the binding signal was 0.213 E-score. For ACTATAGA, the binding signal was 0.241 E-score. CCATCAGA showed a binding signal of -0.0159 E-score. GTAATGTA showed a binding signal of 0.339 E-score. For AAACAAGA, the binding signal was 0.025 E-score. For CCTTAGAC, the binding signal was -0.116 E-score. GGCGGCGA showed a binding signal of -0.142 E-score. AGTATTTA gave a binding signal of 0.301 E-score. CTTTTTTA was tested, and the binding signal was -0.151 E-score. AGCGGCAC gave a binding signal of -0.177 E-score. Sequence CTGTCCAA has a binding signal of -0.154 E-score. AATTTCTA was tested, and the binding signal was 0.355 E-score. For ATTACGCC, the binding signal was -0.0244 E-score. TACTTATA showed a binding signal of 0.331 E-score. Sequence AAAACTCC has a binding signal of 0.137 E-score. GGATAGTA was tested, and the binding signal was 0.142 E-score. In the case of AAACGTTA, the binding signal was 0.0818 E-score. TAACCGTA showed a binding signal of 0.169 E-score. CGTAGGCA gave a binding signal of -0.0837 E-score. CTTTTGTA was tested, and the binding signal was 0.241 E-score. AGTAATAT was tested, and the binding signal was 0.386 E-score. Sequence CGGGACTA has a binding signal of 0.0767 E-score. GTCAAGTA showed a binding signal of 0.157 E-score. Work on GAAAGTAA yielded a binding signal of 0.226 E-score. For CCTCTTAA, the binding signal was -0.103 E-score. GATAGAAC showed a binding signal of 0.289 E-score. In the case of ATACTTAA, the binding signal was 0.00261 E-score. GGAATGGA was tested, and the binding signal was -0.114 E-score. ACCGGAAA was tested, and the binding signal was -0.1 E-score. Work on ACGTGCCT yielded a binding signal of -0.189 E-score. Work on ATATGTAC yielded a binding signal of 0.309 E-score. With CTTCAGAC the binding signal was -0.188 E-score. For ATACGTAA, the binding signal was 0.371 E-score. GAGTCCTA gave a binding signal of -0.119 E-score. TACGCAGA gave a binding signal of -0.138 E-score. Sequence ACCTACTA has a binding signal of 0.343 E-score. ACCGCAAG gave a binding signal of -0.109 E-score. AGTAAAGA gave a binding signal of 0.0717 E-score. Sequence CTAGAGAC has a binding signal of 0.0353 E-score. CATAACGC showed a binding signal of 0.0154 E-score. In the case of CCCGGTAG, the binding signal was -0.134 E-score. CTTGTGGC gave a binding signal of -0.167 E-score. With CGATGTCA the binding signal was -0.131 E-score. With CATAATAC the binding signal was 0.191 E-score. For AAGATATC, the binding signal was 0.2 E-score. For AAACATTC, the binding signal was 0.0952 E-score. In the case of ACTCTACA, the binding signal was 0.108 E-score. With GACTAGAA the binding signal was 0.206 E-score. With ATTAGGGC the binding signal was -0.073 E-score. ACAGCCGA was tested, and the binding signal was -0.00523 E-score. ACTAGTTA gave a binding signal of 0.448 E-score. For GCTAACTA, the binding signal was 0.324 E-score. For ATATTGTA, the binding signal was 0.363 E-score. In the case of ATGATGGG, the binding signal was -0.0998 E-score. Work on CTCTTTAC yielded a binding signal of 0.0967 E-score. For GACTACTA, the binding signal was 0.373 E-score. Sequence CAGATACA has a binding signal of 0.146 E-score. In the case of GGCGACTA, the binding signal was -0.103 E-score. Sequence CTCGGAGC has a binding signal of 0.0375 E-score. Sequence GGATATAA has a binding signal of 0.3 E-score. Work on AGCTAATA yielded a binding signal of 0.366 E-score. In the case of CAAACTCC, the binding signal was -0.063 E-score. ATTAATAC was tested, and the binding signal was 0.335 E-score. Sequence GTAATTTA has a binding signal of 0.353 E-score. In the case of CCATCGGG, the binding signal was -0.172 E-score. Work on CGTTCCTA yielded a binding signal of 0.0168 E-score. Work on TGTACTAA yielded a binding signal of 0.191 E-score. For AATTCTAC, the binding signal was 0.421 E-score. For CGCAAAGA, the binding signal was -0.193 E-score. Sequence CTATACCA has a binding signal of 0.201 E-score. CCGGCAAG was tested, and the binding signal was -0.0857 E-score. For GCTAGCTA, the binding signal was 0.119 E-score. With GGAGTTTA the binding signal was 0.0723 E-score. ATTTCTGG gave a binding signal of 0.0299 E-score. For AAAGTTCG, the binding signal was 0.0847 E-score. In the case of CATTCCGA, the binding signal was -0.0936 E-score. Work on CGAGTTTC yielded a binding signal of 0.049 E-score. With CACAAGAA the binding signal was -0.0545 E-score. Sequence CTAATTTC has a binding signal of 0.272 E-score. Sequence ACTTTCTA has a binding signal of 0.386 E-score. TAATTCCA was tested, and the binding signal was 0.207 E-score. CATATCGA was tested, and the binding signal was 0.0885 E-score. CTCTTTCC showed a binding signal of -0.0674 E-score. For AAAATTTA, the binding signal was 0.282 E-score. Sequence TAGTCGCA has a binding signal of 0.00372 E-score. Sequence ATTCGACC has a binding signal of -0.138 E-score. Sequence GTGCGAAC has a binding signal of -0.184 E-score. Sequence TAACTAAA has a binding signal of 0.23 E-score. CTATTACA was tested, and the binding signal was 0.35 E-score. ATATCTAG showed a binding signal of 0.284 E-score. AAATACAT gave a binding signal of 0.359 E-score. GCTACGGA was tested, and the binding signal was -0.0221 E-score. Sequence CGTTTGTA has a binding signal of 0.113 E-score. GAACTACA showed a binding signal of 0.252 E-score. With CTTGTATA the binding signal was 0.18 E-score. Sequence ACATAGTA has a binding signal of 0.298 E-score. Sequence AATCAGAC has a binding signal of -0.0483 E-score. Sequence GATATTTA has a binding signal of 0.328 E-score. ATCTGTAG showed a binding signal of 0.37 E-score. In the case of AGCCGTTA, the binding signal was 0.0336 E-score. Sequence CGAGTCCG has a binding signal of -0.192 E-score. CGAGTAGC showed a binding signal of -0.0476 E-score. GCTATGTA gave a binding signal of 0.226 E-score. For AGATATAT, the binding signal was 0.421 E-score. Work on AACTATAC yielded a binding signal of 0.253 E-score. Work on AAGGTAGG yielded a binding signal of -0.00436 E-score. Sequence GACTTCTA has a binding signal of 0.111 E-score.
